Compound activity deposited in PubChem BioAssay by several laboratories.
CD11b adhes enh = enhancers of CD11b/CD18 adhesion to fibrinogen, primary screen, K562 cells, luminescence; ATPlite luminescence; 0.07% of 93,000 active; activation, % at 10 µM; AID 1499, 2009;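 active means 10 µM primary screen giving 50% or more activity, confirmed by 40% or more on retest at that dose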
ERa coact inh = ERα–SRC-1 coactivator interaction inhibitors, primary screen, biochemical, TR-FRET, ERα LBD, estradiol-bound; Estrogen receptor (Homo sapiens), P03372; TR-FRET ER-alpha LBD / SRC-1 peptide; inhibition, % at 25.6 µM; 1.7% of 86,000 active; AID 629, 2007; in the data active means inhibition above about 50%;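 further: 0% = receptor plus peptide control and 100% = peptide only without receptor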
FAK blocker = FAK kinase inhibitors, primary screen, biochemical | Focal adhesion kinase 1 (Homo sapiens), Q05397 | biochemical FAK kinase activity assay | inhibition, %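 (tested at 7 µM)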 | 0.84% of 97,000 active | AID 727, 2007; in the data active means inhibition above about 19%;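 further: 0% = DMSO and 100% = reference compound high control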
Target sequence (Q05397 whole entry, looked up): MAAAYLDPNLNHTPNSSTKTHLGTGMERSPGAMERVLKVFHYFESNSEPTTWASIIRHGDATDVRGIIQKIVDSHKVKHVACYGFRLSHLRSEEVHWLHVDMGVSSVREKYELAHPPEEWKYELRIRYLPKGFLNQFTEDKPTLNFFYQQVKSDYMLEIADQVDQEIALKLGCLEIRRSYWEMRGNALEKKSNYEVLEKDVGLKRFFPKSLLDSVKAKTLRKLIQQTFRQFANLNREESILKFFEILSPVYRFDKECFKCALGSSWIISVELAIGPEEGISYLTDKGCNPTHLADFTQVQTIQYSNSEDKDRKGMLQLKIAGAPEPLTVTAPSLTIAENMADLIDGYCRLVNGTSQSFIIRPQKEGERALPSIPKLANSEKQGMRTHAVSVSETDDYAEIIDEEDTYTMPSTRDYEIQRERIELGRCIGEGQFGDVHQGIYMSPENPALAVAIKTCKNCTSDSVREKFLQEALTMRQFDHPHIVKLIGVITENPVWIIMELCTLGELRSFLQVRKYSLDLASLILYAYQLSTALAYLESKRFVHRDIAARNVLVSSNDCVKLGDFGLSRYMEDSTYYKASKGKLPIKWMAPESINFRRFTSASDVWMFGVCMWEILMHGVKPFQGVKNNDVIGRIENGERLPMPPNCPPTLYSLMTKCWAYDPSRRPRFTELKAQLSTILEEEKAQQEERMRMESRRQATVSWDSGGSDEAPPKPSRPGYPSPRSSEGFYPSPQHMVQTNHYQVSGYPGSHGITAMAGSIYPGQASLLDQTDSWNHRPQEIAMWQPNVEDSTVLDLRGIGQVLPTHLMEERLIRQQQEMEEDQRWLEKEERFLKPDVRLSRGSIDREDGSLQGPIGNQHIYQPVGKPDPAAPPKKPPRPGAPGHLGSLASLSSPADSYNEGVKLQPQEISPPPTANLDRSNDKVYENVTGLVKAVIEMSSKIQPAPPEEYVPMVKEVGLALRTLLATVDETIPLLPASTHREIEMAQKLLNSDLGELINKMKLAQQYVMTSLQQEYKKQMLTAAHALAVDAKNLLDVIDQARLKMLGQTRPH
CD11b adhes inh = inhibitors of CD11b/CD18 adhesion to fibrinogen, primary screen, K562 cells, luminescence | Integrin beta-2 (Homo sapiens) + Integrin alpha-M (Homo sapiens), P05107+P11215 | ATPlite luminescence; Mn2+ added to activate the integrin | inhibition, % at 10 µM | 0.54% of 93,000 active;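 active means primary inhibition of 50% or more at 10 µM, then 40% or more on retest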
ERa coact pot = enhancers of ERα–SRC-1 coactivator binding, primary screen, biochemical, TR-FRET, ERα LBD, low estradiol; coactivator binding (% of control), % at 25.6 µM; 1.3% of 86,000 active; Estrogen receptor (Homo sapiens), P03372; AID 639, 2007; TR-FRET ERalpha-LBD/SRC-Cy5 coactivator binding, 2 h; 100 = basal binding, no effect; in the data active means activity above about 200%;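 further: binding measured in presence of low estradiol as agonist stimulus; 0% = peptide alone without receptor and 100% = receptor with peptide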
ERb SRC1 inh = inhibitors of ERβ-SRC1 coactivator interaction, primary screen, biochemical, TR-FRET, ERβ LBD, SRC-1 peptide. TR-FRET ER-beta LBD / SRC1-Cy5 peptide binding; receptor agonist-loaded with 1 µM estradiol. Estrogen receptor beta (Homo sapiens), Q92731. AID 633, 2007. inhibition, % at 25.6 µM. 1.3% of 86,000 active;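 active means compounds whose percent inhibition of the receptor-coactivator binding signal exceeds about 50% in the single-dose screen, limit read from the data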;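 further: 0% = receptor plus peptide wells without compound and 100% = peptide-only wells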
The depositor's hits bear a star; nt = no result shown; [ ] = dose if it differs, or a comment. The list is not random: actives were taken first. Their share in the collection is about 3.5%.

SMILES | CD11b adhes enh | ERa coact inh | FAK blocker | CD11b adhes inh | ERa coact pot | ERb SRC1 inh
Cc1cc(-c2ccc(Cl)cc2)c(C#N)c(N)n1 | -4 | 39 | -9 | 5 | 285*[fluorescence artefact?] | 32
Cc1nnc(NC(=O)c2ccc(-c3cccc(C(F)(F)F)c3)o2)s1 | 71 | 44 | -1 | 4 | 288* | 46
Cc1cc(C)n2nc(SCC3COc4ccccc4O3)nc2n1 (stereo not given) | -2 | -1 | -3 | -8 | 128 | -7
S=C(Nc1ccc(Cl)cc1)N1CCN(C2CCCCC2)CC1 | -2 | nt | -8 | 2 | nt | nt
COc1ccc(-n2c(NC(=O)c3ccc(Br)o3)c(C#N)c3nc4ccccc4nc32)cc1 | -11 | nt | 1 | 90* | nt | nt
COc1cc(=O)[nH]c(=O)n1CC(=O)c1ccccc1 | nt | nt | 0 | nt | nt | nt
Cc1ccc(NC2c3ncccc3C(=O)N2c2ccccc2C)cc1C (stereo not given) | 12 | -45 | -2 | -12 | 543*[fluorescence artefact?] | 21
N#Cc1c(SCC(=O)N2CCOCC2)nsc1SCC(=O)N1CCOCC1 | 12 | -1 | 0 | -51 | 96 | 2
COc1nnc(-c2ccc(C(=O)N3C[C@@H]4C[C@H](C3)c3cccc(=O)n3C4)cc2)c2ccccc12 | 1 | 29 | nt | -9 | 340* | 16
Cn1c(SCC(=O)Nc2nccs2)nnc1-c1ccc(S(=O)(=O)N2CCCC2)cc1 | -5 | 11 | 0 | -6 | 41 | 5
Cn1c(=O)c2c(SCc3ccccc3)nc(-c3ccco3)nc2n(C)c1=O | -5 | 8 | nt | -39 | 105 | 45
COc1ccc(NC(=O)c2ccc3c(=O)n(Cc4ccco4)c(=S)[nH]c3c2)c(OC)c1 | 1 | 73*[fluorescence artefact?] | -2 | 3 | 110 | 13
COc1ccccc1NC(=O)c1cc(Cl)ccc1NC(=O)c1ccco1 | 7 | -10 | 1 | -26 | 96 | -10
Cn1c(=O)[nH]c(=O)c2c1nc(Br)n2CCSc1nnnn1-c1ccccc1 | nt | -3 | 0 | nt | 129 | -5
c1ccc(-c2nnc3sc(Cc4cccs4)nn23)cc1 | nt | 64*[fluorescence artefact?] | 4 | nt | 46 | 57*
Cc1cc(C)n(CC(O)COCc2ccco2)n1 (stereo not given) | 1 | -7 | -2 | 5 | 120 | -10
COC(=O)c1ccc(NC(=O)c2sc3nc(-c4ccccc4)cn3c2C)cc1 | -4 | 39 | -35 | 39 | 537*[fluorescence artefact?] | 43
CCOc1ccc(C(=O)N2CCN=C2SC)cc1OCC | 0 | 0 | 0 | -14 | 100 | -5
CCCn1c(C)nc2c(c1=O)c1nc3ccccc3nc1n2CCc1ccccc1 | nt | 53* | -3 | nt | 141 | 33
Cc1nn(CC(=O)Nc2ccc3c(c2)nc(CN2CCCC2)n3C)c(=O)c2ccccc12 | 2 | 70*[fluorescence artefact?] | 15 | -2 | 79 | 40
O=C(Nc1nccs1)c1cc2c(s1)CCCCC2 | -5 | 13 | 10 | 72* | 101 | -6
COc1ccc(-c2nnc3sc(CN4C(=O)c5ccccc5C4=O)nn23)cc1 | -4 | 16 | nt | 6 | 227* | 8
Cc1cc(NC(=O)COc2cccc3cccnc23)no1 | nt | 64*[fluorescence artefact?] | -1 | nt | 52 | 50*[fluorescence artefact?]
Cc1cc(C(=O)CSc2nnnn2-c2ccccc2)c(C)n1CCc1ccccc1 | 0 | 4 | 2 | 7 | 111 | 0
OCc1ccc(O)c2ncccc12 | nt | -9 | 1 | nt | 94 | -14
SMILES | CD11b adhes enh | ERa coact inh | FAK blocker | CD11b adhes inh | ERa coact pot | ERb SRC1 inh
Cc1ccnc(NS(=O)(=O)c2ccc(N3C(=O)c4c(Cl)c(Cl)c(Cl)c(Cl)c4C3=O)cc2)n1 | 3 | nt | nt | -3 | nt | nt
O=C(O)CCn1ccnc1-c1ccccc1 | -3 | -10 | -3 | 0 | 475* | -1
O=C1C2C3C=CC(C3)C2C(=O)N1/N=C/c1cc(Br)cc([N+](=O)[O-])c1O (stereo not given) | -8 | nt | -2 | 57* | nt | nt
CCOC(=O)Nc1cccc(OCC(=O)Nc2ccccc2OC)c1 | nt | 4 | -2 | nt | 88 | -10
O=C(NCCCN1CCN(Cc2ccccc2)CC1)C1CCN(c2nnc(-n3cccc3)s2)CC1 | -1 | 29 | nt | 31 | 87 | 21
CCOC(=O)c1cc(NC(=O)c2cnccn2)cc(C(=O)OCC)c1 | 38 | 0 | 1 | 22 | 179 | 9
COc1cc(CC(=O)NCc2ccccn2)cc(OC)c1OC | -4 | 2 | 2 | 4 | 106 | 4
O=C(Oc1cccc(-n2cnnn2)c1)C1CCCCC1 | 4 | -6 | -3 | 1 | 117 | -7
COc1ccc(-c2nn(C)c3sc(C(=O)NCc4ccco4)cc23)cc1OC | 41 | 80*[fluorescence artefact?] | nt | 0 | 64 | 59*[fluorescence artefact?]
O=C(Nc1ccc2c(c1)nc1n2CCN(C2CCCCC2)C1)c1ccco1 | nt | 61* | nt | nt | 43 | 53*
CCc1nnc(NC(=O)C2Cc3ccccc3CN2S(=O)(=O)c2ccc(C)cc2)s1 (stereo not given) | nt | 1 | 5 | nt | 89 | 7
CCCSc1nn2c(=O)c3ccccc3nc2s1 | -2 | nt | -2 | 1 | nt | nt
Cc1ccc(-n2ncc3c(=O)[nH]c(SCC(=O)N4CCC(C)CC4)nc32)cc1C | -3 | 8 | nt | -5 | 346*[fluorescence artefact?] | 18
CC(=O)N1CCN(C(=O)CCc2nc3sc4c(c3c(=O)[nH]2)CCCC4)CC1 | 0 | 5 | nt | 5 | 94 | 11
COc1ccc(NC(=O)NS(=O)(=O)c2ccc(C)cc2)c(OC)c1 | -2 | 5 | -5 | 1 | 92 | 18
c1ccc(OCc2nnc3sc(C4COc5ccccc5O4)nn23)cc1 (stereo not given) | 16 | 58* | 1 | -6 | 106 | 60*
CC1(C)Cc2c(ccc3ccccc23)/C(=C/C(=O)N2CCCCC2)N1 | nt | 1 | -3 | nt | 134 | 1
CC(=O)Nc1cccc(OCC(O)Cn2cnc3ccccc32)c1 (stereo not given) | 3 | 3 | 0 | 0 | 107 | 4
COC(=O)c1ccccc1NC(=O)c1sc(=S)n(C)c1N | 40 | 70*[fluorescence artefact?] | 4 | 2 | 19 | 38
CCN(CC)C(=O)C1CC(=O)N(c2ccc(F)c(Cl)c2)C1 (stereo not given) | -2 | 4 | -1 | -9 | 101 | 67*[fluorescence artefact?]
CCC/C(=N/Nc1ccc(Cl)cc1)c1cnnc(-c2ccccc2)n1 | nt | 94* | 0 | nt | 12 | 67*[fluorescence artefact?]
Oc1ccc(Br)cc1/C=N/N1CCN(Cc2ccccc2)CC1 | nt | nt | 2 | nt | nt | nt
CC1CC(C(F)(F)C(F)(F)F)n2nc(C(=O)O)cc2N1 (stereo not given) | 1 | 64* | nt | 5 | 29 | 76*[fluorescence artefact?]
CCOC(=O)CSc1nc2c(sc(=S)n2Cc2ccco2)c(=O)n1-c1ccccc1 | nt | -6 | 11 | nt | 112 | -13
COc1ccccc1NC(=O)NC(N)=O | nt | 6 | 2 | nt | 103 | 74*
